Sequences and labels used below:
B1: VH:VL chains; a variant is named by its letters at X, in order (parent)
chain 1: QVQLVQSGAEVKKPGASVKVSCKASGYTFTDYXMHWVRQAPGQGLEWMGXVNPNXXXTTYNQKFEGRVTMTTDTSTSTAYMELRSLRSDDTAVYYCARXNXLDXWGQGTTVTVSS
chain 2: DIQMTQSPSSLSASVGDRVTITCSVSSSVSSIYLHWYQQKPGKAPKLLIYSTSNLASGVPSRFSGSGSGTDFTLTISSLQPEDFATYYCQVYSGYPLTFGGGTKVEIK

The other results are listed elsewhere or left out. No count for the full screen is at hand.

In the test the parent is B1. Briefly: yeast display scFab, FACS + sequencing. The note with it: with MET. In short, it runs like this: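 For FACS, yeast displaying a heavy-chain CDR mutant scFab library were labelled with 1 nM HGFR-Fc and anti-Myc (PBSB, 1% milk, 3 h, room temperature), and the top 50% antigen-positive cells were gated. Input and round-3 sorted populations were deep sequenced in two replicates. The binding call was positive for sequences occurring in both antigen-positive samples and negative for sequences occurring only in input.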
Regarding VKGAGAAS, the antigen binding call was “no binding”.
As to YRRGGAAS, the antigen binding call is recorded as “binds”.
Then FRRGGAAS, with “binds”; and VRRGGAAS, with “binds”.
To VRRTSAAS belongs “no binding”; to DEGGTAGA, “no binding”; to FGRRGAGV, “no binding”.
As for YRRRGSVV, the antigen binding call is recorded as “binds”.
Regarding YRRGGSWV, the antigen binding call is listed as “binds”.
For FRRRGSLV, the antigen binding call is on record as “binds”.
In the case of YRRRGYLV, the antigen binding call is listed as “no binding”.
Then YRRRGSLV, with “binds”; and YGETGFWY, with “no binding”.
In the case of DKTKSDWV, the antigen binding call is “no binding”.
For VAREGDLA, the antigen binding call is “no binding”.
On to AARADDVY, for which the antigen binding call is given as “no binding”.
For VRGAGSWV, the antigen binding call is listed as “no binding”.
With VTEEGSWV, the antigen binding call is “no binding”.
Turning to YRRRGAWV, the antigen binding call is “binds”.
To YRRRGSWV belongs “binds”.
For VRRRGSWV, the antigen binding call is given as “binds”.
Then YRRGGAWV, with “binds”; and VRRGGAWV, with “no binding”.
Then DEGKDDVA, with “no binding”; and DTGGGDAY, with “no binding”.
DTTEASLV: the antigen binding call was “no binding”.
With DRGRDDVA, the antigen binding call is on record as “no binding”.
As to FRGRDFVA, the antigen binding call was “no binding”.
For FRGRSSVA, the antigen binding call is recorded as “binds”.
Turning to FRGRDSVA, the antigen binding call is recorded as “binds”.
To DTGTSDLY belongs “no binding”; to FARAGDWV, “no binding”; to FRAGDAGV, “binds”.
FRARGAGV: the antigen binding call is recorded as “binds”.
Then VRAGDAGV, with “no binding”; and FRAGGAGV, with “binds”; and FRARGAGS, with “binds”.
As for FRAGGVGV, the antigen binding call is on record as “no binding”.
In the case of FEAGDDGV, the antigen binding call is “no binding”.
As to FEATAAGS, the antigen binding call was “no binding”.
VKGRADWV: the antigen binding call is “no binding”.
Turning to FRAGGSSV, the antigen binding call is “binds”.
Take YRGRTAAF: the antigen binding call is reported as “binds”.
YRGRTAAY: the antigen binding call is on record as “binds”.
Then YRERAAGY, with “binds”.
On to YRGRSAGY, for which the antigen binding call is “binds”.
As for SAGRSDLV chain 1 R67H, the antigen binding call is “no binding”.
In the case of SEARSDWV, the antigen binding call is “no binding”.
To AARADAGA belongs “no binding”.
Turning to YRGRTAAD, the antigen binding call was “binds”.
Regarding YRTRDAGY, the antigen binding call was “binds”.
On to YRGRSAAY, for which the antigen binding call is “binds”.
To YGKRDASY belongs “no binding”; to YRTRDDLY, “no binding”.
Take YRGRSASY: the antigen binding call is listed as “binds”.
Consider FKGRSASY, for which the antigen binding call is on record as “no binding”.
To YTKETAAD belongs “no binding”; to DKGGAVWT, “no binding”.
Turning to SEARSSSA, the antigen binding call is “no binding”.
As to DTTKGDVV, the antigen binding call is listed as “no binding”.
In the case of DEGGTSSA, the antigen binding call is recorded as “no binding”.
Then DTTRADVD, with “no binding”.
Then DTTKSSSS, with “no binding”.
For the variant DRGGDSSS, the antigen binding call is given as “binds”.
To DATGGSSS belongs “no binding”; to DRTGDSSS, “binds”; to DRGGDSLD, “no binding”.
Take DRGGDDGS: the antigen binding call was “no binding”.
For the variant DKGGSDVV, the antigen binding call is “no binding”.
As for STRGADAV, the antigen binding call was “no binding”.
In the case of DKEEADGV, the antigen binding call is “no binding”.
For the variant FRTGDDWV, the antigen binding call is given as “no binding”.
To FRAGGAWV belongs “binds”.
Then FRTGDAWV, with “binds”; and VATGDSLV, with “no binding”.
With FRAGSAVV, the antigen binding call is “binds”.
For FRTGDSLV, the antigen binding call was “binds”.
Then FRTGDDLV, with “no binding”; and SKTKSDVV, with “no binding”; and SAREGSSA, with “no binding”.
Take DEARGAGD: the antigen binding call is recorded as “no binding”.
As for FRRGGAWV, the antigen binding call is on record as “binds”.
As for FRRGGAVV, the antigen binding call is “binds”.
Turning to FRGRDVVV, the antigen binding call is “no binding”.
Then FATKGAWV, with “no binding”; and FRTKGAWV, with “binds”.
Then AARETVGA, with “no binding”; and STAESDLD, with “no binding”.
Take YRGRGFGY: the antigen binding call was “binds”.
As to YAGRGFGF, the antigen binding call is “no binding”.
On to YRGRGFGS, for which the antigen binding call is “binds”.
Regarding YAAAAFGY, the antigen binding call is “no binding”.
Take YRGRGFAS: the antigen binding call is recorded as “binds”.
Then YAGRSFGS, with “no binding”; and YRGRGFGF, with “binds”.
For the variant DAGGGAVV, the antigen binding call is “no binding”.
With YATGDDVA, the antigen binding call was “no binding”.
Consider DGGGNDLV, for which the antigen binding call was “no binding”.
As for VATRGYLV, the antigen binding call is listed as “no binding”.
Then AARADDVD, with “no binding”; and SRGKSFGS, with “no binding”.
On to DEGKGFGS, for which the antigen binding call was “no binding”.
YRGKGFGS: the antigen binding call is on record as “binds”.
For YRGRGVGF, the antigen binding call is “binds”.
Take YAKEGDGV: the antigen binding call is reported as “no binding”.
As to VGKGDDAA, the antigen binding call is “no binding”.
VRTEDASF: the antigen binding call was “no binding”.
YRGRGSSF: the antigen binding call is “binds”.
To YRGRGASF belongs “binds”; to YTTGSASF, “no binding”; to FRTGDDSF, “no binding”.
With FRTGDAVF, the antigen binding call is listed as “binds”.
To FRTGDSAS belongs “binds”; to FRTGDAVS, “binds”.
Regarding VTGGDSLV, the antigen binding call is given as “no binding”.
For FKTRDFAY, the antigen binding call is recorded as “no binding”.
As for VEKEGDVY, the antigen binding call is given as “no binding”.
Consider DATGGASD, for which the antigen binding call is recorded as “no binding”.
YRAGGYVF: the antigen binding call was “binds”.
In the case of AKGEDSVF, the antigen binding call is on record as “no binding”.
In the case of YKRRSSVF, the antigen binding call is recorded as “binds”.
Regarding YRAGGYVD, the antigen binding call is recorded as “binds”.
Take YRRGGYVD: the antigen binding call was “no binding”.
In the case of YRRRGYVF, the antigen binding call is on record as “binds”.
SEARSSSF: the antigen binding call is listed as “no binding”.
In the case of YRRRGSVF, the antigen binding call is listed as “binds”.
Regarding YRRRGAVF, the antigen binding call is on record as “binds”.
Consider VAGGAYLY, for which the antigen binding call is on record as “no binding”.
Then DTATADWA, with “no binding”.
In the case of FRRGDAAV, the antigen binding call is “binds”.
For the variant YGARNAAV, the antigen binding call was “no binding”.
For YAARGAAV, the antigen binding call is given as “no binding”.
For FRAGGAAV, the antigen binding call is “binds”.
Then YRARSAAV, with “binds”; and FRARGAAV, with “binds”.
Regarding DTAESSSF, the antigen binding call is recorded as “no binding”.
Regarding YTGTSDGV, the antigen binding call was “no binding”.
With VEGGGAVV, the antigen binding call was “no binding”.
Take FRTKDDVY chain 1 E46K: the antigen binding call is “no binding”.
On to DRAGDAAV, for which the antigen binding call is given as “no binding”.
Then SEARSAAV, with “no binding”.
To FRARSAAV belongs “binds”; to FRAGGSGD, “binds”.
To FREGGSGD belongs “no binding”; to FRKGGSGD, “binds”; to FAAGGSGD, “no binding”.
Take VGETSYVD: the antigen binding call is on record as “no binding”.
As to SKERGDGA, the antigen binding call is reported as “no binding”.
Regarding SKAKGSGA, the antigen binding call is “binds”.
As for SKRKSSGA, the antigen binding call is given as “no binding”.
Take SKAKGFGV: the antigen binding call is “no binding”.
Take SAAGGAGA chain 1 L45S: the antigen binding call is reported as “no binding”.
On to SKAKGSGV, for which the antigen binding call is listed as “binds”.
On to SKKRGSGA, for which the antigen binding call is recorded as “binds”.
SKAGGVGA: the antigen binding call is reported as “no binding”.
Regarding SKAGGAGA, the antigen binding call is “binds”.
Consider SKTKSSGA, for which the antigen binding call is reported as “no binding”.
Take SKTRGAGV: the antigen binding call is on record as “no binding”.
Take SGEEGSGA: the antigen binding call was “no binding”.
For the variant VAATADAV, the antigen binding call is reported as “no binding”.
Turning to VAGTSDGA, the antigen binding call is recorded as “no binding”.
For the variant DATGGFGV, the antigen binding call is “no binding”.
With DAGEGFVA, the antigen binding call is “no binding”.
As for VEEEAFAV, the antigen binding call is listed as “no binding”.
With VTGEDSLV, the antigen binding call was “no binding”.
VETGNSGA: the antigen binding call is given as “no binding”.
As for YRERGAGF, the antigen binding call was “binds”.
As to YRERGAAF, the antigen binding call is “binds”.
With DRGRDDAA, the antigen binding call is on record as “no binding”.
Then DAKEGDLV, with “no binding”; and YRAKGSLD, with “binds”.
Turning to YREKGSLD, the antigen binding call is reported as “binds”.
As to DATGGSLD, the antigen binding call was “no binding”.
As for YRTGGSLD, the antigen binding call is listed as “binds”.
Turning to YRTKASLD, the antigen binding call is given as “binds”.
Regarding DTREGDVA, the antigen binding call is “no binding”.
Then STAESDGA, with “no binding”.
To VGEGGDAY belongs “no binding”; to VAEKGFLV, “no binding”; to SRRETFVF, “no binding”.
As to DGGTNDVA, the antigen binding call is given as “no binding”.
For VAGTDAGD, the antigen binding call is given as “no binding”.
For the variant FKGRGSLY, the antigen binding call is on record as “binds”.
In the case of FKGRGSGY, the antigen binding call was “binds”.
For the variant VKGRASGY, the antigen binding call was “no binding”.
With FKGEGSLY, the antigen binding call is “no binding”.
On to YTRGADVA, for which the antigen binding call is listed as “no binding”.
As to YKRGASLA, the antigen binding call is “binds”.
On to YTRGAALA, for which the antigen binding call is given as “no binding”.
In the case of YTRGAAVA, the antigen binding call is given as “no binding”.
Then YTRGASGA, with “no binding”; and YKRGASVA, with “binds”; and YRTAGAGD, with “binds”.
In the case of YRTAGSSD, the antigen binding call is reported as “binds”.
On to YRTAGAAD, for which the antigen binding call is recorded as “binds”.
In the case of YRTAGSGD, the antigen binding call is recorded as “binds”.
With VATGDDGV, the antigen binding call is recorded as “no binding”.
Take STAESSSF: the antigen binding call is recorded as “no binding”.
Then DKTGNDVA, with “no binding”.
As to DRAGDDVY, the antigen binding call is “no binding”.
Take YTGTSAVA: the antigen binding call is on record as “no binding”.
Then SAGRGSAA, with “no binding”; and VAGRGSAA, with “no binding”; and VKGRADAA, with “no binding”.
Take SEGRGDAA: the antigen binding call is “no binding”.
Take VKGRGSAA: the antigen binding call is listed as “binds”.
Then SKGRGSAA, with “binds”.
For the variant VRGGGFGD, the antigen binding call was “binds”.
In the case of VRGRGFLD, the antigen binding call is “binds”.
With VRRANFLD, the antigen binding call is recorded as “no binding”.
Regarding VEGGGDGD, the antigen binding call is reported as “no binding”.
In the case of AAGRGFLD, the antigen binding call was “no binding”.
For VRGGGFGV, the antigen binding call is recorded as “no binding”.

The values are drawn from the emibetuzumab library of Makowski et al. (2022).
